Assay results from PubChem BioAssay AID651602 (The Scripps Research Institute Molecular Screening Center, 2012).
“And” between values parts separate entries of the source, which are not always exact repeats. Identical values can stand only once. The campaign covered roughly 360,000 compounds. About 950 (0.26%) were called active. Cut-off read from the data, not from the text of the source: active = inhibition above about 11%; inactive = the rest. The entries come from a sample that favours actives as a whole.

Experiment: growth loss of phage-infected E. coli, primary screen, RecBCD inhibitor project, absorbance, with phage, HTS (AID 651602)
Conditions: at 11.9 µM, stronger effect = higher value

Row | Compound | inhibition
1 | COC(=O)Cc1nnn2c1[C@H](C)[C@H](c1ccccc1Br)OCC2 | -1.01% (inactive)
2 | Cc1ccc2nc(CN(C)C(=O)[C@@H](Cc3ccccc3)NC(=O)[C@H]3O[C@@H](n4ccc(=O)[nH]c4=O)[C@H](O)[C@@H]3O)[nH]c2c1 | 2.03% (inactive)
3 | Clc1cccc2c1C1CC2CCN1Cc1ccccc1 (stereo not drawn) | 2.92% (inactive)
4 | O=C(NCc1ccccc1)[C@H]1CCCN1C(=O)[C@H]1CCCN1C(=O)N1CCOCC1 | 1.72% (inactive)
5 | CN(C)Cc1c(C(=O)N/N=C/c2ccccc2OCc2ccc(F)cc2)nnn1-c1nonc1N | -5.79% (inactive)
6 | CCCCNC(=O)c1cn(CC)c2cc(N3CCN(C(=O)c4ccco4)CC3)c(F)cc2c1=O | 1.02% (inactive)
7 | O=c1[nH]c(-c2ccccc2)cn1C1CCN(Cc2ccc(-c3nc4ccc(F)cc4nc3-c3ccccc3)cc2)CC1 | 0.95% (inactive)
8 | Cc1cc(N2CCN(C(=O)OC(C)(C)C)C[C@H]2C)ccc1N1CCN(Cc2ccccc2)[C@H](C)C1 | 7.28% (inactive)
9 | O=C(C(=O)N1CCC(CNS(=O)(=O)Cc2ccccc2)CC1)c1cc2ccccc2o1 | 1.63% (inactive)
10 | NC(=O)NCCCC(=O)O | 3.55% (inactive)
11 | O=C(C(=O)N1CCC(CNC(=O)c2cccnc2Cl)CC1)c1cccs1 | 2.71% (inactive)
12 | C=CCN1C(=O)N(Cc2ccccc2)c2ccccc2S1(=O)=O | 1.27% (inactive)
13 | CCCCCCn1cc(C(=O)O)c(=O)c2cc(F)c(N3CCCCC3)cc21 | 1.18% (inactive)
14 | CC(=O)C1=C(C)N(Cc2ccc(Cl)cc2)C(=S)NC1c1ccc(F)cc1 (stereo not drawn) | 2.81% (inactive)
15 | O=C(NCc1ccccc1)[C@@H]1CCCN1C(=O)[C@@H](NS(=O)(=O)c1ccc(F)cc1F)C1CCCCC1 | 3.12% (inactive)
16 | O=S1(=O)c2c(cccc2N2CCCC2)O[C@H](COCc2ccccc2)CN1C1CC1 | 2.78% (inactive)
17 | COc1ccc(C2=CN(Cc3ccccc3)C(c3ccc(OC)cc3)CC2=O)cc1 (stereo not drawn) | 3.64% (inactive)
18 | CCOC(=O)c1ccc(NC(=O)CCn2c(=O)oc3ccccc32)cc1 | 1.49% (inactive)
19 | CC1CCCN(c2cccc3c2S(=O)(=O)N(Cc2ccc(F)cc2)[C@@H](C)[C@H](c2ccccc2)O3)C1 (stereo partly drawn) | 1.59% (inactive)
20 | CN1CCN(c2cc3c(cc2F)c(=O)c(C(=O)O)cn3CCF)CC1 | 99.2% (active)
21 | Nc1ccn([C@@H]2O[C@H](C(=O)N[C@H]3CCCCNC3=O)[C@@H](O)[C@H]2O)c(=O)n1 | 1.72% (inactive)
22 | Cc1ccc2nc(-c3ccc(CN4CCC(n5cc(-c6ccccc6)[nH]c5=O)CC4)cc3)c(-c3ccccc3)nc2c1 | 2.06% (inactive)
23 | O=C(CO/N=C/c1ccccc1O)NNC(=O)c1ccccc1Cl | 0.32% (inactive)
24 | C/C(=N\Nc1ccc(Cl)nn1)c1ccccc1O | -5.1% (inactive)
25 | COc1cccc(/C=N/Nc2ncc(C(F)(F)F)cc2Cl)c1O | 24.4% (active)
26 | CCNC(=S)N(CCc1c(C)[nH]c2ccc(C)cc12)Cc1ccco1 | 13.2% (active)

Row | Compound | inhibition
27 | Cc1cn([C@H]2C[C@H](O)[C@@H](/C=C/C(=O)NCCCc3ccccc3)O2)c(=O)[nH]c1=O | 3.27% (inactive)
28 | O=C(N[C@H](C(=O)N1CCC[C@H]1C(=O)NCCc1ccccc1Cl)c1ccccc1)c1ccccc1 | 0.16% (inactive)
29 | COc1ccc2[nH]c(C)c(CCN(Cc3cccs3)C(=S)Nc3ccccc3OC)c2c1 | 1.75% (inactive)
30 | CC(=NNC(N)=O)c1ccc(Cl)c(-n2cccc2)c1 | 5.68% (inactive)
31 | COc1ccccc1Cc1c(-c2ccc(F)cc2)nc2ccc(C)cn12 | 2.63% (inactive)
32 | O=C(NCc1ccccc1)[C@@H]1CCCN1C(=O)[C@H]1CCCN1C(=O)c1cccc(Cl)c1 | 1.16% (inactive)
33 | O=C(Cn1cc(C(=O)c2cccs2)c2ccccc21)NCc1cccs1 | 3.17% (inactive)
34 | C[C@@H](CN1C2=NC[C@@H](Cc3ccccc3)N2C[C@H]1Cc1ccc(O)cc1)NC(=O)CCC1CCCCC1 | 2.48% (inactive)
35 | O=C1NC(=Nc2ccc(Cl)cc2)SC1Cc1cccc(Cl)c1Cl (stereo not drawn) | 3.76% (inactive)
36 | C=CCNC(=O)CSc1nc2sc(C)c(C)c2c(=O)[nH]1 | 97.6% (active)
37 | CC(C)(C)C(=O)Nc1c(Br)c(C2CC2)nn1-c1ccccc1 | 97.8% (active)
38 | COC(=O)C(C)N=Cc1ccccc1 (stereo not drawn) | 0.77% (inactive)
39 | CC(C)(C)n1nc(C2CC2)c(Br)c1NC(=O)c1ccccc1F | 3.69% (inactive)
40 | Cc1ccc(NC(=O)Nc2nnc(-c3ccncc3)s2)cc1 | 12.4% (active)
41 | Cc1noc(C)c1NC(=O)Nc1ccc2c(c1)C(=O)N([C@H](C)CO)C[C@H](C)[C@H](CN(C)Cc1ccncc1)OCCCC[C@@H](C)O2 | 2.8% (inactive)
42 | COCCNC(=S)N(C)[C@H]1C[C@H]2c3[nH]c4ccccc4c3CCN2C[C@H]1[C@H](C)O | 0.63% (inactive)
43 | CC(=O)C1=C(C)N(Cc2ccccc2)C(=S)NC1c1cccc(Br)c1 (stereo not drawn) | 2.19% (inactive)
44 | COc1cccc(C(O)c2ncc(-c3ccc4ccccc4c3)[nH]2)c1 (stereo not drawn) | 12.1% (active)
45 | C=C1c2c(Cl)ccc(O)c2C(O)=C2C(=O)[C@]3(O)C(O)=C(C(N)=O)C(=O)[C@@H](N(C)C)[C@@H]3[C@@H](O)C12 (stereo partly drawn) | 102% (active)
46 | O=C(COC(=O)COc1cc(Cl)c(Cl)cc1Cl)NC1CC1 | 3.17% (inactive)
47 | CN1CCCCC(NC(=O)C(C)(C)C)C1=O (stereo not drawn) | 2.65% (inactive)
48 | CCCCCCCCN1C(=O)[C@@H](CC(=O)NCCCC)C[C@@]2(C(=O)OC)C1=C[C@H](C(C)(C)C)O[C@@H]2C | 3.8% (inactive)
49 | Brc1ccc(COCCc2cn(Cc3ccccc3)c3ccccc23)cc1 | 2.34% (inactive)
50 | CCn1cc(S(=O)(=O)c2cccc(C)c2)c(=O)c2cc(F)c(N3CCN(C)CC3)cc21 | 0.96% (inactive)
51 | COC(=O)C(C(=O)OC)c1ccccc1NS(=O)(=O)c1cccc2ccccc12 | 3.8% (inactive)
52 | O=C1c2ccccc2C2=Nc3ccccc3SC(c3ccccc3F)C12 (stereo not drawn) | 19.6% (active)

Row | Compound | inhibition
53 | Cc1cccc(-c2cnc(C(O)c3ccc4ccccc4c3)[nH]2)c1 (stereo not drawn) | 2.34% (inactive)
54 | O=C(Nc1c(Cl)c(C2CC2)nn1-c1ccccc1)C(Cl)(Cl)Cl | 1.86% (inactive)
55 | O=C(Nc1ccccc1)Nc1nnc(COc2ccccc2F)s1 | 0.84% (inactive)
56 | C=CCn1c(=O)c(C(=O)Nc2ncccc2O)c(O)c2ccccc21 | 3.7% (inactive)
57 | NC1=NC(=O)C(Cc2cccc(Cl)c2Cl)S1 (stereo not drawn) | 14.8% (active)
58 | C=CCn1c(SCC(=O)Nc2ccc(NC(C)=O)cc2)nc2sc(C)c(C)c2c1=O | 5% (inactive)
59 | COc1ccccc1CCn1cnc(-c2ccccc2)c1C(C)C | 1.47% (inactive)
60 | CN(NS(=O)(=O)c1cccs1)c1ncc(C(F)(F)F)cc1Cl | 1.24% (inactive)
61 | Cc1[nH]nc2c1C(c1ccc(Br)cc1)NC2=O (stereo not drawn) | 2.87% (inactive)
62 | COc1cccc(-c2cc(CNC(=O)[C@@H](Cc3ccccc3)NC(=O)[C@H]3O[C@@H](n4cnc(C(N)=O)n4)[C@H](O)[C@@H]3O)no2)c1 | 2.06% (inactive)
63 | CC(=O)N(O)CCCCCNC(=O)CCC(=O)N(O)CCCCCNC(=O)CCC(=O)N(O)CCCCCNC(=O)CCC(=O)O | 11.2% (active)
64 | Cc1ccc(NC(=O)N2c3ccccc3SC2c2ccco2)c(C)c1 (stereo not drawn) | 5.53% (inactive)
65 | CC(c1cccnc1)N(CCN(C)C)C(=O)Nc1ccc(Cl)c(Cl)c1 (stereo not drawn) | 1.6% (inactive)
66 | CCOC(=O)NN1C(=O)c2ccccc2NC1c1cccc(O)c1 (stereo not drawn) | 2.82% (inactive)
67 | Nc1nc2c(ncn2[C@@H]2O[C@H](C(=O)N[C@H](Cc3ccccc3)C(=O)NCC3CCCCC3)[C@@H](O)[C@H]2O)c(=O)[nH]1 | 0.31% (inactive)
68 | Cc1c(C=O)c2ccccc2n1CC(=O)O | 0.31% (inactive)
69 | COc1ccc(OC)c(Cc2cnc3nc(N)nc(N)c3c2C)c1 | 82.4% (active)
70 | CC(=O)c1c(C)n([O-])c2ccccc2[n+]1=O | 25.5% (active)
71 | C[C@@H]1ON(C)[C@H]2C[C@H]3c4cc(N5CCOCC5)ccc4CCN3C[C@@H]12 | 1.27% (inactive)
72 | Cc1cccc(-c2cnc(C(O)c3cc(C)cc(C)c3)[nH]2)c1 (stereo not drawn) | 9.2% (inactive)
73 | CO/N=C(\C(=O)N[C@@H]1C(=O)N2C(C(=O)O)=C(COC(C)=O)CS[C@H]12)c1csc(N)n1 (stereo in doubt) | 101% (active) and 100% (active) and 99.7% (active)
74 | CCOC(=O)c1ccc(NC(=O)Cn2cnc3cc(C)c(C)cc32)cc1 | 18.8% (active)
75 | COc1cc(NC(=O)CSc2ccc(-c3cccnc3)nn2)cc(OC)c1 | 0.39% (inactive)
76 | O=C1c2ccccc2NC(c2ccc(-c3cccc(Cl)c3)o2)N1O (stereo not drawn) | 21% (active)
77 | NC1=NC(=O)C(Cc2cccc(Cl)c2)S1 (stereo not drawn) | 2.84% (inactive)
78 | COc1ccc(SSc2ccc(OC)cc2C(=O)O)c(C(=O)O)c1 | 3.45% (inactive)
